Screens from PubChem BioAssay.
TDP-43 yeast inh – qHTS of TDP-43 Inhibitors. TDP-43 expressing yeast growth rescue, BacTiter-Glo, 24 h. Potency, µM (titrated, usually from 46.1 µM), hits mostly activators. 1.8% of 410,000 active. AID 652104, 2013; note: nearly all actives have a fitted effect of over 50% in size
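Yeast cells expressing TDP-43 under galactose induction are exposed to compounds for 24 hr at 30 deg C. BacTiter-Glo luminescence measures growth, so protective compounds score as activators.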
aSyn rescue – qHTS of alpha-syn Inhibitors | 0.14% of 370,000 active | Potency, µM (highest dose often 46.1 µM), most hits filed as activators | Yeast expressing alpha-synuclein, growth rescue, BacTiter-Glo, 24 h; note: nearly all actives have a fitted effect of over 65% in size
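Screening used galactose-induced yeast with toxic alpha-synuclein levels, exposed to compound for 24 hr at 30 deg C. Cell growth, read with BacTiter-Glo luminescence, gave the measured signal.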
pAkt inh – HTS Assay for Inhibitors of Akt Phophorylation: Primary Screen | Neuro2A IGF-stimulated pAkt S473 HTRF, 20 min; stronger effect = lower value | activity change, % for hits at 50 µM | 0.32% of 360,000 active | AID 651550, 2012; in the data active = activity change below about -80%; inconclusive = mostly about -51% to -80%
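Neuro2A cells (4,500/well, DMEM with 0.5% FBS) were treated with compound at a single 50 µM final concentration, stimulated with 6 nM IGF for 20 min at 37 °C, and lysed. Phospho-Akt Ser473 was read by HTRF as 665/615 ratio ×10^4.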
Abeta yeast res – qHTS for compounds that reverse cellular toxicity of Amyloid beta (A-beta) peptide in yeast: Primary Screen | yeast expressing A-beta42, growth rescue, OD600, 48 h; response scale: 0% DMSO, 100% iron-clioquinol control | Potency, µM (highest dose often 46.1 µM), usual class: activators | 0.063% of 410,000 active | AID 1347071, 2019; note: nearly all actives have a fitted effect of over 55% in size
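Growth rescue measured by 600 nm absorbance after 48 h yeast culture at 30 C with compound. Values normalized between DMSO and an equimolar ferric chloride plus clioquinol control.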
FUS yeast rescue – qHTS for Suppressors of FUS Proteinopathy: Primary screen using FUS-linked yeast assay | AID 1347120, 2019 | S. cerevisiae FUS-expressing, growth rescue, OD600, 24 h | Potency, µM (doses to about 76.6 µM), hits mostly activators | 0.24% of 390,000 active; note: nearly all actives have a fitted effect of over 55% in size
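FUS-expressing yeast, raffinose-pregrown, induced in 2% galactose minimal medium at OD 0.005; compounds in a dilution series, 24hr at 30C. Growth restoration read as absorbance at 600 nm. CP55940 positive control, DMSO negative.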
Large screens that a line does not name were inactive. A selection: hits, their analogues and other compounds. The true share with any hit is near 2.3%. Unless noted, calls come from the whole dose curve; as a rule, active = well fitted curve in the direction sought with a large enough effect; inconclusive = small, poorly fitted or top-dose-only effect, or another doubt; inactive = no such curve, though single readings can be large; an effect the other way counts as inactive or inconclusive.

COc1ccccc1Nc1cc(C)nc2nc(-c3ccccc3)nn12	TDP-43 yeast inh 13µM (no result: aSyn rescue, pAkt inh)
Cc1ccc(-c2cc(C(=O)OC3CCOC3=O)c3ccccc3n2)c(C)c1 (centres undefined)	TDP-43 yeast inh 18µM
COc1cc(-c2nc(C(=O)NCC3CCCO3)cc3c2[nH]c2ccccc23)cc(OC)c1OC (centres undefined)	TDP-43 yeast inh 28µM, aSyn rescue inconclusive, FUS yeast rescue inconclusive
Cc1cccc(C)c1OCCn1c(C2CC(=O)N(Cc3ccc(F)cc3)C2)nc2ccccc21 (centres undefined)	FUS yeast rescue inconclusive (no result: aSyn rescue, pAkt inh)
Cc1ccc(C(=O)O/N=C(\N)c2cccc([N+](=O)[O-])c2)cc1	TDP-43 yeast inh 10µM
CCOC(=O)c1nnn(CC(=O)N2N=C(c3ccccc3)CC2c2ccccc2)c1C(=O)OCC (centres undefined)	pAkt inh -83%
Cc1ccc2[nH]c(=O)c(CN(Cc3ccco3)C(=O)N3CCOCC3)cc2c1	none
C=C(C)COc1ccc(-c2nc(N)ncc2-c2ccc(Br)cc2)c(O)c1	TDP-43 yeast inh 20µM
CCc1nc2ccccc2c(C(=O)OC2CCOC2=O)c1C (centres undefined)	none
CC(=O)c1ccccc1OCCn1nnc(-c2ccc(C)cc2)n1	TDP-43 yeast inh 25.1µM
COc1ccc(/C(O)=C/C(=O)C(=O)NNC(=O)C(O)(c2ccccc2)c2ccccc2)cc1	FUS yeast rescue 28µM
CCOc1ccc(C2C=C(c3ccc(F)cc3)Nc3ncnn32)cc1 (centres undefined)	none
Cc1ccc(-c2nc(S(=O)(=O)c3ccc(F)cc3)c(N3CCN(c4ccccc4)CC3)o2)cc1	none (no result: aSyn rescue, pAkt inh)
Cc1ccc(S(=O)(=O)c2cc3c(=O)n4ccccc4nc3n(Cc3ccco3)c2=N)cc1	FUS yeast rescue 14µM
Cc1ccc(-c2nnn(CC(=O)N(CC3CCCO3)C(C(=O)NC3CCCC3)c3ccc(O)cc3)n2)o1 (centres undefined)	FUS yeast rescue 28.2µM
O=C(NCc1ccccc1)C1=C[C@@H](c2csc3ccccc23)C[C@@H](OCc2ccc(CO)cc2)O1	none
Nc1c(-c2nc(-c3ccccc3)cs2)c2ccccn2c1C(=O)c1ccc2c(c1)OCO2	none (no result: aSyn rescue, pAkt inh)
Cc1c(OCc2ccccc2)cccc1OCc1ccccc1	none
CCC(=O)Oc1c(Sc2ccc(C)cc2)c(C)nn1-c1ccccc1	none (no result: aSyn rescue, pAkt inh)
CN=c1scc(C)n1/N=C/c1cc(Br)c(O)c(OC)c1	TDP-43 yeast inh 11µM
CCN(CC)C(=O)[C@H]1CC(CC(=O)NCC23CC4CC(CC(C4)C2)C3)C(=O)N2CCc3c([nH]c4ccccc34)[C@]12C (some centres undefined)	TDP-43 yeast inh 28.2µM, aSyn rescue inconclusive
Oc1c(C(c2ccccc2Cl)N2CCCC2)sc2nc(-c3ccco3)nn12 (centres undefined)	none (no result: aSyn rescue, pAkt inh)
CC(=O)N1CCc2c(sc3c2c(=O)n(-c2cccc(Cl)c2C)c(=O)n3Cc2ccccc2C)C1	TDP-43 yeast inh inconclusive (no result: aSyn rescue, pAkt inh)
CCCCNC(=O)Cn1cnc2ccc(S(=O)(=O)N3CCC(C)CC3)cc2c1=O	none
O=C(NCc1ccc(C(F)(F)F)cc1)c1ccc(-c2ccc(F)c(F)c2)c2ccoc12	none
COc1ccc(NC(=O)C2=C(C)C(=O)OC23CCC(C)CC3)c(OC)c1 (centres undefined)	TDP-43 yeast inh 20µM
COc1ccc(N2CCN(c3oc(/C=C/c4cc(OC)c(OC)c(OC)c4)nc3C#N)CC2)cc1	none (no result: aSyn rescue, pAkt inh)
CCN(CC)CCN1C(=O)C(=O)/C(=C(/O)c2ccc(C)cc2)C1c1cccnc1 (centres undefined)	none
CCOC(=O)c1ccccc1OC(=O)CS(=O)c1ccccc1[N+](=O)[O-] (centres undefined)	none
O=C(CCC1N=C2c3ccccc3N=C(SCc3ccc(F)cc3)N2C1=O)NCc1ccc(F)cc1 (centres undefined)	none (no result: aSyn rescue, pAkt inh)
CC(=O)O[C@H]1CC[C@@]2(C)C(CCC3C2CC[C@]2(C)OC(=O)CCC32)C1 (some centres undefined)	TDP-43 yeast inh 35µM
COc1cc(C=Nn2c(-c3cc(C)[nH]n3)n[nH]c2=S)cc(Br)c1O	none (no result: TDP-43 yeast inh, aSyn rescue, pAkt inh, Abeta yeast res)
CC(C)(C)c1ccc(C2=CC(c3ccccc3F)n3ncnc3N2)cc1 (centres undefined)	FUS yeast rescue inconclusive
CCC(=O)N1CCc2cc(Br)cc(S(=O)(=O)N3CCCC(C(=O)NCc4ccccc4)C3)c21 (centres undefined)	FUS yeast rescue inconclusive (no result: aSyn rescue, pAkt inh)
Oc1c(C(c2ccccc2Cl)N2CCC(O)CC2)sc2nc(-c3ccco3)nn12 (centres undefined)	none (no result: aSyn rescue, pAkt inh)
O=C(O)CCSCCC(=O)O	pAkt inh -105.5%
COc1ccc(C=C(C(=O)c2ccccc2)C(=O)c2ccccc2)cc1	TDP-43 yeast inh 14µM
CCOc1ccc(Sc2cc(C(=O)NC(C)CC)c3ccccc3n2)cc1 (centres undefined)	none (no result: pAkt inh)
O=C(N=c1ccn(-c2nc3ccccc3nc2NS(=O)(=O)c2ccccc2)cc1)c1ccccc1Cl	FUS yeast rescue 25µM (no result: Abeta yeast res)
COCCNC(=O)c1ccc2c(c1)nc(C)n2-c1cccc(Cl)c1	none (no result: TDP-43 yeast inh, aSyn rescue)
COc1ccc(OC)c(CCNC(=O)C2=C(C)C(=O)OC23CCC(C)CC3)c1 (centres undefined)	none (no result: aSyn rescue, pAkt inh)
Cc1ccc(C)c(N2CCN(C(=O)c3c(C)oc4nc(C)nc(N5CCOCC5)c34)CC2)c1	none (no result: aSyn rescue, pAkt inh)
Clc1ccc(-c2csc(NNC3=NCCCCC3)n2)cc1	pAkt inh -111%, FUS yeast rescue inconclusive
COc1cccc2sc(NC(=O)CS(=O)(=O)c3ccc(C)cc3)nc12	none (no result: aSyn rescue, pAkt inh)
Cc1ccc(SC2=C(C(=O)O)CCCC2)cc1	TDP-43 yeast inh 10µM
Cc1ccccc1C(=O)N1CCc2c([nH]c3ccccc23)C1C(F)(F)F (centres undefined)	TDP-43 yeast inh 22µM
N/C(=N\OC(=O)c1ccc(Br)cc1)c1cccc([N+](=O)[O-])c1	TDP-43 yeast inh 10µM
C=CCn1c(C)c(C(C)=O)c(N2CCN(c3ccccc3)CC2)nc1=S	pAkt inh -105.1%
C=C(/C=C/c1ccc(N(C)C)cc1)c1nc2ccccc2s1	none (no result: TDP-43 yeast inh, pAkt inh, Abeta yeast res, FUS yeast rescue)
CCN(C(=O)CSc1nc2ccccc2n1Cc1ccc(F)cc1Cl)c1ccccc1	none (no result: aSyn rescue, pAkt inh)
CC1(Cc2ccccc2OC(F)(F)F)C(=O)Nc2ccc(S(=O)(=O)NC3CCCCC3)cc21 (centres undefined)	none
CCN1CCN(C(=O)/C=C/c2c(F)cccc2Cl)CC1	none (no result: FUS yeast rescue)
C=Cc1ccc(Cn2c(C)c(C(=O)NCc3ccc4c(c3)OCO4)sc2=O)cc1	TDP-43 yeast inh 22.4µM, Abeta yeast res inconclusive
CCC(NC(=O)CCc1c(C)c2cc3c(C)c(C)oc3cc2oc1=O)C(=O)N[C@@H](Cc1ccccc1)C(=O)O (some centres undefined)	FUS yeast rescue 28µM
CN(C)c1ccnc2sc(C(=O)NCc3ccccc3)c(N)c12	TDP-43 yeast inh inconclusive, aSyn rescue 12.6µM
S=C(N/N=C/c1ccccc1)N1CCOCC1	TDP-43 yeast inh 22µM, Abeta yeast res inconclusive (no result: FUS yeast rescue)
Cc1cccc(CNC(=O)C2CCN(S(=O)(=O)c3ccc4c(c3)CCCN4C(=O)C3CCC3)CC2)c1	FUS yeast rescue 28µM (no result: aSyn rescue, pAkt inh)
CC(C)N(C(=O)[C@H]1C[C@H](CC(=O)NCc2cccc(C(F)(F)F)c2)C(=O)N2CCc3c([nH]c4ccc(Cl)cc34)[C@]12C)C(C)C	TDP-43 yeast inh 35µM, aSyn rescue inconclusive
